About 1,500 (3.8%) of roughly 39,000 compounds were called active. What follows is part of a selection rich in actives, with near analogues and random picks from the rest.

The experiment deals with HSkMC (human skeletal muscle cells). In words: cytotoxicity call (relative viability < 0.9). Particulars: 10 µM.
As for `C[C@@H]1CN([C@H](C)CO)C(=O)c2cccc(NC(=O)c3ccc(-c4nccs4)cc3)c2O[C@@H]1CN(C)Cc1ccc(Cl)c(Cl)c1`, the cytotoxicity call is “inactive”.

For `C[C@@H]1CN([C@@H](C)CO)C(=O)c2cc(NC(=O)Nc3ccc4c(c3)OCO4)ccc2O[C@@H](C)CCCCO[C@H]1CN(C)Cc1ccc(C(F)(F)F)cc1`, the cytotoxicity call is “inactive”.

Turning to `c1ccc([C@@H]2Oc3ccccc3[C@@H]3Oc4ccccc4C[C@@H]23)cc1`, the cytotoxicity call is “inactive”.

For `CCC(C)C(N)C(=O)O` (centres undefined), the cytotoxicity call is “inactive”.

For the compound `COc1ccc(NC(=O)Nc2ccc3c(c2)CC(=O)N([C@@H](C)CO)C[C@H](C)[C@@H](CN(C)Cc2ccc(Cl)c(Cl)c2)O3)cc1`, the cytotoxicity call was “inactive”.

As for `C[C@@H]1CCCCO[C@@H](CN(C)C(=O)Nc2ccc(C(F)(F)F)cc2)[C@@H](C)CN([C@H](C)CO)C(=O)c2cc(NC(=O)Nc3cccc4ccccc34)ccc2O1`, the cytotoxicity call was “inactive”.

As to `C[C@H](CO)N1C[C@H](C)[C@@H](CN(C)C(=O)Nc2ccc3c(c2)OCO3)Oc2c(NC(=O)C3CC3)cccc2C1=O`, the cytotoxicity call was “inactive”.

As to `CCCCN(CCCC)CCCOC(=O)c1ccc(N)cc1.O=S(=O)(O)O`, the cytotoxicity call was “inactive”.

For `C[C@@H]1CN([C@H](C)CO)C(=O)Cc2cc(NC(=O)Nc3ccc(C(F)(F)F)cc3)ccc2O[C@H]1CN(C)Cc1ccc(Oc2ccccc2)cc1`, the cytotoxicity call is “active”.

`C[C@@H]1CCCCO[C@H](CN(C)Cc2ccc(C(F)(F)F)cc2)[C@@H](C)CN([C@@H](C)CO)C(=O)c2cc(NC(=O)C3CCCCC3)ccc2O1`: the cytotoxicity call was “inactive”.

On to `C[C@H](NC(=O)C[C@@H]1C[C@@H]2c3cc(NC(=O)Nc4ccc(C(F)(F)F)cc4)ccc3O[C@@H]2[C@@H](CO)O1)c1ccccc1`, for which the cytotoxicity call is “inactive”.

Consider `CN(C)S(=O)(=O)Nc1cccc(N)c1`, for which the cytotoxicity call is “inactive”.

Consider `C=CC[C@@H](CC(=O)N[C@@H](CO)Cc1ccccc1)C(=O)NC[C@H](OC(=O)[C@@H](CC=C)Cc1ccc(F)cc1)c1ccccc1`, for which the cytotoxicity call is “inactive”.

With `C[C@H]1CN([C@@H](C)CO)C(=O)Cc2cc(NC(=O)C3CCCCC3)ccc2O[C@@H]1CN(C)Cc1ccc(Oc2ccccc2)cc1`, the cytotoxicity call is “inactive”.

For the compound `C[C@H](CO)N1C[C@H](C)[C@H](CN(C)Cc2ccc(C(F)(F)F)cc2)OCCCC[C@H](C)Oc2ccc(NC(=O)NC3CCCCC3)cc2C1=O`, the cytotoxicity call was “inactive”.

For the compound `Cc1noc(C)c1S(=O)(=O)N(C)C[C@@H]1OCCCC[C@H](C)Oc2ccc(NS(C)(=O)=O)cc2C(=O)N([C@H](C)CO)C[C@@H]1C`, the cytotoxicity call was “inactive”.

On to `Cn1nc(C2CC2)cc1N`, for which the cytotoxicity call is “inactive”.

In the case of `C[C@H]1CN([C@@H](C)CO)C(=O)Cc2cc(NC(=O)Cn3cnnn3)ccc2O[C@@H]1CN(C)C(=O)NC1CCCCC1`, the cytotoxicity call is “inactive”.

As for `C[C@H]1CN([C@@H](C)CO)C(=O)Cc2cc(NS(=O)(=O)c3ccc(Cl)cc3)ccc2O[C@H]1CN(C)Cc1ccc(Oc2ccccc2)cc1`, the cytotoxicity call is “active”.

As for `CN(C)CCCNC(=O)C[C@H]1C=C[C@@H](NS(=O)(=O)c2ccccc2)[C@@H](CO)O1`, the cytotoxicity call is “inactive”.

As to `C[C@H](CO)N1C[C@H](C)[C@@H](CN(C)Cc2ccc(Cl)c(Cl)c2)Oc2ccc(NS(=O)(=O)c3cccs3)cc2CC1=O`, the cytotoxicity call is “inactive”.

Consider `C[C@H](CO)N1C[C@H](C)[C@@H](CN(C)Cc2ccncc2)Oc2c(NC(=O)C3CCOCC3)cccc2C1=O`, for which the cytotoxicity call is “inactive”.

Regarding `C[C@H](CO)N1C[C@H](C)[C@@H](CN(C)S(=O)(=O)c2ccc(Cl)cc2)Oc2ccc(NC(=O)CCN3CCOCC3)cc2C1=O`, the cytotoxicity call was “inactive”.

For `Cc1ccc(-c2ccc3c(c2)O[C@H](CN(C)C(=O)Nc2ccc(C(F)(F)F)cc2)[C@@H](C)CN([C@H](C)CO)S3(=O)=O)cc1`, the cytotoxicity call was “inactive”.

Take `CCN(CC)S(=O)(=O)c1nnc[nH]1`: the cytotoxicity call was “inactive”.

For `C[C@H](CO)N1C[C@H](C)[C@@H](CN(C)Cc2ccc(C(=O)O)cc2)Oc2c(NC(=O)c3ccc(-c4nccs4)cc3)cccc2C1=O`, the cytotoxicity call is “inactive”.

Turning to `COc1ccc(C(=O)CC(=O)c2ccc(C(C)(C)C)cc2)cc1`, the cytotoxicity call is “active”.

As for `COc1ccc([Si](C)(C)[C@@H]2[C@@H](CC(=O)N3Cc4ccccc4C[C@H]3CO)O[C@]3(C(=O)N(C)c4c(Br)cc(C)cc43)[C@H]2C)cc1`, the cytotoxicity call is “active”.

For the compound `C[C@@H]1CN([C@H](C)CO)C(=O)c2cc(NC(=O)Cc3ccccc3)ccc2O[C@@H](C)CCCCO[C@H]1CN(C)Cc1ccc(Cl)c(Cl)c1`, the cytotoxicity call is “active”.

As to `C[C@@H]1CN([C@H](C)CO)C(=O)c2cccc(NC(=O)Nc3ccccc3)c2O[C@H]1CN(C)Cc1ccc(C(F)(F)F)cc1`, the cytotoxicity call is “active”.

In the case of `C[C@H]1CN([C@@H](C)CO)C(=O)Cc2cc(NS(=O)(=O)c3cccs3)ccc2O[C@@H]1CN(C)Cc1ccc(Cl)c(Cl)c1`, the cytotoxicity call is “inactive”.

In the case of `Cn1cnc(CCNC(=O)C[C@H]2CC[C@H]3[C@@H](COC[C@H](O)CN3C(=O)Nc3ccc(Cl)cc3)O2)c1`, the cytotoxicity call is “inactive”.

For `Nc1ccn([C@H]2O[C@@H](CO)[C@@H](O)[C@@H]2O)c(=O)n1`, the cytotoxicity call was “inactive”.

Regarding `CC1=CC(=O)c2ccccc2C1=O`, the cytotoxicity call was “inactive”.

Turning to `C[C@@H]1CCCCO[C@H](CN(C)CC2CCCCC2)[C@H](C)CN([C@H](C)CO)C(=O)c2cc(NC(=O)Nc3ccc(F)cc3)ccc2O1`, the cytotoxicity call was “active”.

For the compound `Cc1noc(C)c1S(=O)(=O)Nc1ccc2c(c1)C(=O)N([C@H](C)CO)C[C@H](C)[C@H](CN(C)C(=O)Nc1ccc3c(c1)OCO3)O2`, the cytotoxicity call is “inactive”.

For the compound `C[C@@H]1CN([C@@H](C)CO)C(=O)c2cccc(NS(=O)(=O)c3ccc(F)cc3)c2O[C@H]1CN(C)C(=O)Nc1cccc2ccccc12`, the cytotoxicity call was “active”.

Regarding `COc1cccc(S(=O)(=O)N(C)C[C@@H]2Oc3ncc(C#CC(C)C)cc3C(=O)N([C@@H](C)CO)C[C@@H]2C)c1`, the cytotoxicity call is “inactive”.

For the origin of these results see the antibiotic and cytotoxicity screens of Wong et al. (2023).
